# High-throughput results: PubChem, several laboratories
# S1P3 antag: blocks the human S1P3 receptor | CHO S1P3 NFAT-BLA reporter, FRET fluorescence, antagonist mode | inhibition, % at 4.98 µM | hit rate 0.27% among 170,000;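 active = inhibition above the plate cutoff, the mean inhibition of test wells on that plate plus 3 SD, cut at about 28% in these data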;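 note: cells challenged with S1P at its EC80 of 0.8 µM; blue over green emission ratio from cleaved BLA substrate after 4 h stimulation; 0% = S1P-stimulated wells and 100% = unstimulated DMSO-only wells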
# S1P4 antagonist: antagonists of human S1P4 receptor; O95977; S1P4-expressing cells, antagonist mode, reporter read-out; inhibition, % at 4.98 µM; hit rate 0.26% among 220,000; AID 1510; in the data active = inhibition above about 29%;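 note: 0% = wells stimulated with agonist and 100% = vehicle wells without agonist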
# PGE2 EP2 inh: inhibitors of human EP2 prostaglandin E2 receptor; P43116; C6 glioma cells expressing human EP2, cAMP TR-FRET; cells stimulated with saturating PGE2; inhibition, % at 25 µM; hit rate 0.52% among 260,000;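 active = percent inhibition above 40 after rounding to a whole number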;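 note: rat C6 glioma host cells with rolipram phosphodiesterase inhibitor present; the protocol text gives 20 µM as final concentration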
# Target sequence (P43116 whole entry, looked up): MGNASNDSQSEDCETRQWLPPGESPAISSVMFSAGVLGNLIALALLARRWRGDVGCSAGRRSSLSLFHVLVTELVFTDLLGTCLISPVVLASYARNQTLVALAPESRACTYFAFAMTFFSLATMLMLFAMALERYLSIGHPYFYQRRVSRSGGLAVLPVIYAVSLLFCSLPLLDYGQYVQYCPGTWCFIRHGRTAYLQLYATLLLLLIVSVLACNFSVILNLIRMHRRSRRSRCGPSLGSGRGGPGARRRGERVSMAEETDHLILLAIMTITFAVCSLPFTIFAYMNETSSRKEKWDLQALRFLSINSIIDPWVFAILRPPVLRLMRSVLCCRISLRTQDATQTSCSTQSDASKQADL
# EP2 modulator: modulates human prostaglandin E2 receptor EP2 signaling; hit rate 0.83% among 260,000; induction, % at 25 µM; EP2-expressing cells, cAMP HTRF FRET, PGE2 co-stimulation; P43116;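 active = compounds whose cAMP rise, as percent of the full-agonist control response, exceeds 60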;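 note: rat C6 glioma line stably carrying human EP2 under a CMV promoter; the protocol text gives 20 µM as final concentration; 100% = response of wells given 1 µM PGE2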
# S1P4 agonist: agonists of human S1P4 receptor; activation, % at 4.98 µM; hit rate 0.35% among 220,000; O95977; AID 1509; S1P4-expressing cell line, agonist reporter assay; in the data active = activation above about 11%;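 note: 0% = DMSO vehicle and 100% = reference agonist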
# Starred values were filed as active, the others as inactive; . = no result given; ! = not active in a repeat. Rows were chosen to be rich in hits. Some 1.9% of all compounds tested hit in one or more screens of this group.
SMILES,S1P3 antag,S1P4 antagonist,PGE2 EP2 inh,EP2 modulator,S1P4 agonist
O=C(O)c1c(-c2c3ccc(=O)cc-3oc3cc(O)ccc23)cc2ccccc2c1-c1ccccc1,.,.,42.2*,36.1,.
C=C1C[C@]23C[C@@]1(O)CC[C@H]2[C@@]12C=C[C@H](O)C(C)(C(=O)O1)[C@H]2[C@@H]3C(=O)O,.,.,15.2,29.9,.
S=c1[nH]nc(-c2cccs2)n1/N=C/c1cn(-c2ccccc2)nc1-c1cccs1,0.2,4.5,7.4,85.6*,1.1
C(=N\Nc1nc(-c2cccnc2)nc2ccccc12)/c1ccccc1,6.2,-19.7,12.9,-1.5,-0.1
Cc1ccc(C)n1-c1ccccc1N1CCCCC1,-0.5,-4.4,5.3,63.5*,-0.2
CCc1nc(NC2CCCCC2)c(C#N)c2c1COC(C)(C)C2,.,-3.8,7.5,62.2*,1.0
C[N+](C)(C)CCN[N@+]1(C)CCCc2ccccc21,.,.,40.5*,18.6,.
COc1ccc(S(=O)(=O)N2CCN(c3ccc(C)cc3C)CC2)cc1OC,103.1*,0.5,11.4,-2.9,-1.2
CCCSc1nc2sc3c(c2c(=O)n1CC)CCCC3,.,.,8.6,-9.0,.
COc1cc2cnncc2cc1OC,.,11.5,5.2,16.8,4.1
CCNC(=S)N(Cc1ccco1)Cc1cc2cc(C)cc(C)c2[nH]c1=O,.,.,15.4,-18.6,.
Cn1ccnc1C(NC(=O)Cc1ccccc1F)c1ccc(F)c(F)c1 (centres undefined),.,.,0.8,-8.0,.
O=C1OCC2=C1C(c1ccc(F)cc1)c1cc3c(cc1N2)OCO3 (centres undefined),-2.0,-10.5,5.0,10.7,3.6
CCOc1ccc(Cl)cc1CNc1nnnn1C,-19.6,10.8,10.2,-13.7,0.5
Cc1cc2c(C)ccc(C)c2nc1SCC(=O)c1cccs1,.,-8.7,4.0,62.6*,0.7
CN(C)c1ncnc2c1ncn2CCn1cnc2c(N(C)C)ncnc21,.,.,45.5*,28.7,.
CCOc1cc(/C=N\NC(=O)c2ccc(NC(=O)C(C)(C)C)cc2)ccc1OC(=O)c1ccc(C)cc1,.,-9.3,5.8,-5.9,-0.4
CCCSc1nc2sc3c(c2c(=O)n1C)CCCC3,.,.,11.4,65.1*,.
COc1ccc(C(=O)/C=C2/Sc3cc4c(cc3N2C)OCO4)cc1,-18.3,-11.5,76.7*,27.7,0.6
COc1ccc(-n2c(=O)c3c(C)c(C)sc3n(Cc3cccc(F)c3)c2=O)c(OC)c1,-6.8,6.6,4.6,60.6*,0.9
COc1cccc(NC(=O)CSc2nnc(-c3ccc(S(=O)(=O)N4CCCC4)cc3)o2)c1,.,.,13.2,16.4,.
CCN1C/C(=C/c2cccc([N+](=O)[O-])c2)C(=O)/C(=C/c2cccc([N+](=O)[O-])c2)C1,6.2,-15.1,46.0*,-56.1,1.4
Cn1c(=O)[nH]c(=O)c2c1nc(NC1CCCCC1)n2Cc1ccccc1,2.6,-12.9,9.4,61.0*,1.2
CCOC(=O)CSc1ccc2ccccc2n1,-26.2,10.1,8.9,42.4,0.6
CCCn1c(SCc2ccc(Cl)cc2)nc2c1c(=O)[nH]c(=O)n2C,17.6,3.6,4.4,47.8,0.2
SMILES,S1P3 antag,S1P4 antagonist,PGE2 EP2 inh,EP2 modulator,S1P4 agonist
Cc1ccc(C)c2nc(SCC(=O)Nc3ccc(N4CCOCC4)cc3)c(C#N)cc12,.,.,11.0,-15.5,.
C=C[C@]1(C)C[C@H](OC(=O)CO)[C@]2(C)C3C(=O)CC[C@]3(CC[C@H]2C)[C@H](C)[C@H]1O (some centres undefined),.,.,56.0*,-8.9,.
COCCCn1c(SCC(=O)N2CCCC(C)C2)nnc1-c1ccco1 (centres undefined),10.3,-6.3,5.0,10.9,0.4
Oc1cc(O)c2c(c1)O[C@@H](c1ccc(O)c(O)c1)[C@H](O[C@@]1(c3cc(O)c(O)c(O)c3)Oc3cc(O)cc(O)c3[C@H](O)[C@H]1O)C2,.,.,57.0*,11.7,.
N#CC1=C(SCC(=O)Nc2cccc3ccccc23)NC(=O)CC1c1cccs1 (centres undefined),.,.,9.2,-93.6,.
COc1cccc(-c2cc(C(F)(F)F)nc(N3CCOCC3)n2)c1,.,-4.8,6.4,35.0,-4.2
N=C(N)SCCc1ccncc1,.,.,47.7*,16.0,.
O=C(O)C[C@H]1OCC=C2C[N+]3([O-])CC[C@@]45c6ccccc6N[C@@H]4[C@@H]1[C@@H]2C[C@H]53 (some centres undefined),.,.,54.4*,-5.1,.
CCOc1ccc2oc(-c3ccccc3)c(C(=O)O)c2c1,-0.5,-5.0,9.6,-49.3,-0.2
COCCn1nnnc1CN(Cc1cc2cc3c(cc2[nH]c1=O)OCCO3)C1CCCCC1,.,.,8.5,-19.8,.
CCSc1ncnc2sc(C)c(C)c12,-5.2,-13.2,6.0,38.6,-2.3
CCCC(N)CCCCCC(=O)O (centres undefined),20.3,-1.9,11.9,5.0,1.8
c1ccc(-c2c(-c3ccccc3)n(Cc3ccco3)c3ncnc(NCCCn4ccnc4)c23)cc1,.,-3.7,48.7*,-20.9,1.7
O=C(O)c1cccc(Cn2c(Cl)c(/C=N/NC(=O)c3ccc(O)cc3)sc2=O)c1,-7.0,7.2,3.3,61.4*,0.2
COCCN=c1scc(-c2ccco2)n1/N=C/c1ccc(O)c(O)c1O,-29.0,-17.4,9.2,-38.2,1.9
CCOc1ccc(-c2nnc3sc(COc4ccccc4)nn23)cc1,.,-8.5,3.7,-44.4,-1.1
CCc1cc2ccccc2nc1SCC(=O)Nc1ccccc1C(F)(F)F,.,.,4.8,61.2*,.
c1ccc(SC(Sc2ccccc2)c2ccc3c(c2)OCO3)cc1,.,.,41.5*,27.4,.
O=C1[C@H]2[C@@H]3c4ccccc4[C@H]([C@H]2C(=O)N1c1ccc(OCc2ccccc2)cc1)[n+]1ccccc13,.,.,42.0*,13.8,.
CCN1/C(=C/c2ccc3ccccc3[n+]2CC)C=Cc2ccccc21,.,-23.0,26.5,-4.3,1.7
Cc1cccc(N(CC(=O)Nc2ccccc2-c2ccccc2)S(=O)(=O)c2ccccc2)c1C,-3.8,-30.5,2.4,63.8*,-2.3
Fc1ccc(C2CC(c3ccco3)=Nc3ccccc3S2)cc1 (centres undefined),-10.8,21.4,3.9,62.3*,0.3
Cc1cc2cc(CN(Cc3ccccc3)Cc3nnnn3C3CCCC3)c(=O)[nH]c2cc1C,.,.,14.3,71.1*,.
Nc1ccccc1-c1nc2ccccc2s1,-39.0,-6.4,4.6,-96.7,5.0
CCOC(=O)c1c(-c2ccccc2)oc2ccc(OCC(=O)O)cc12,-7.8,-8.5,11.2,68.3*,1.0
SMILES,S1P3 antag,S1P4 antagonist,PGE2 EP2 inh,EP2 modulator,S1P4 agonist
O=S(=O)(NCC1CCCO1)c1ccc(S(=O)(=O)N(Cc2cccs2)C2CC2)cc1 (centres undefined),.,.,8.9,-66.1,.
Cc1cccc2cc(CN(Cc3ccc4c(c3)OCO4)Cc3nnnn3C3CCCCC3)c(=O)[nH]c12,.,.,14.5,68.0*,.
CCC(CC)c1nnc(NC(=O)C2CCCCC2)s1,.,.,8.6,-13.6,.
Cc1ccc(S(=O)(=O)C/N=C(/NC(=S)N(c2ccccc2)c2ccccc2)c2ccccc2)cc1,.,-5.5,0.8,61.3*,0.3
C=C(C)Cn1c(SCc2ccc(Cl)cc2)nc2c1c(=O)n(C)c(=O)n2C,.,.,5.5,80.1*,.
COC(=O)CSC1=NS(=O)(=O)c2ccccc21,-69.5,-2.5,114.2*,-15.6,-1.2
COC(=O)C1=NN(c2ccc(OC)cc2)C2C(=O)N(c3ccccc3OC)C(=O)C12 (centres undefined),2.5,-2.6,6.8,10.4,0.9
O=C(O)c1cc([N+](=O)[O-])ccc1Nc1ccccc1,-5.4,-10.9,12.4,-6.2,0.7
CCCCNc1nc(-c2ccccc2)cc(C(F)(F)F)c1C(N)=O,.,3.4,11.8,64.2*,-0.4
